From PubChem BioAssay AID1839 (Johns Hopkins Ion Channel Center, 2009) come the findings set out here.

The whole screen tested about 2,400 compounds, of which about 220 (9.2%) were called active.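 The calls were made as follows: active = signal change above the mean of dofetilide-free buffer controls plus 3 SD, so a positive margin; inactive = the rest.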 What follows is part of a selection rich in actives, with near analogues and random picks from the rest.

This test can be described thus: thallium signal changes without hERG – cell-based, CHO-K1 parental line, FluxOR thallium flux, counter-screen for hERG block protection project, confirmation (AID 1839).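 Also: compounds applied alone with no dofetilide to cells lacking hERG.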 The conditions noted are these: CHO-K1 parental cells, FluxOR thallium flux fluorescence; at 10 µM.
For `COc1ccc(C(=O)NC(=S)N2CCC(C)CC2)cc1Br`, the signal change vs control minus 3*SD hit threshold (margin above threshold, higher = more increase) was -12.4% (inactive).
With `COc1ccc(NC(=S)NC(=O)c2csnn2)cc1`, the signal change vs control minus 3*SD hit threshold (margin above threshold, higher = more increase) is 9.6% (active).
With `Cc1nnc(NC(=O)C2CCCN(S(=O)(=O)c3ccccc3C(F)(F)F)C2)s1` (stereo not given), the signal change vs control minus 3*SD hit threshold (margin above threshold, higher = more increase) was -12.2% (inactive).
`CC1=[N+]([O-])C(C)(C)C(c2ccc(Br)cc2)=[N+]1[O-]`: the signal change vs control minus 3*SD hit threshold (margin above threshold, higher = more increase) was -17% (inactive).
For `O=Cc1cc(-c2ccccc2)[nH]c1-c1ccccc1`, the signal change vs control minus 3*SD hit threshold (margin above threshold, higher = more increase) was -28.6% (inactive).
With `CCOc1ccc(C(=O)NC(=S)N(Cc2ccccc2)Cc2ccccc2)cc1`, the signal change vs control minus 3*SD hit threshold (margin above threshold, higher = more increase) was -15.4% (inactive).
Consider `N#Cc1ccc(-c2nc3cc(Cl)ccc3c(=O)n2O)cc1`, for which the signal change vs control minus 3*SD hit threshold (margin above threshold, higher = more increase) was -29.9% (inactive).
On to `CCOC(=O)C1=C(O)c2ccccc2C(=O)/C1=C\c1ccc(CC)cc1`, for which the signal change vs control minus 3*SD hit threshold (margin above threshold, higher = more increase) is -14.9% (inactive).
With `O=C(Nc1ccc2[nH]c(=S)sc2c1)Nc1ccccc1F`, the signal change vs control minus 3*SD hit threshold (margin above threshold, higher = more increase) was -39.7% (inactive).
As for `CCCn1c(SCC(N)=O)nc2c(c1=O)C1(CCCC1)Cc1ccccc1-2`, the signal change vs control minus 3*SD hit threshold (margin above threshold, higher = more increase) was -7.7% (inactive).
As to `Oc1c(Cl)cc(Cl)cc1C=Nc1ccc(Br)cc1`, the signal change vs control minus 3*SD hit threshold (margin above threshold, higher = more increase) was 12.8% (active).
Regarding `Cc1ccccc1NC1=NC(=S)N(c2ccccc2)C12CCCCC2`, the signal change vs control minus 3*SD hit threshold (margin above threshold, higher = more increase) is -2.6% (inactive).
Then `COC(=O)C1CCCN1C(=O)COc1ccc(Cl)cc1Br` (stereo not given), with -25.2% (inactive).
For the compound `CSC(=S)N/N=C/c1ccccc1`, the signal change vs control minus 3*SD hit threshold (margin above threshold, higher = more increase) was 18.1% (active).
For the compound `CSc1nc2c(c(=O)[nH]1)C(c1ccc(F)cc1)CC(=O)N2` (stereo not given), the signal change vs control minus 3*SD hit threshold (margin above threshold, higher = more increase) is -36% (inactive).
Then `COc1ccc(C(=O)CC(=O)C(=O)Nc2ccccc2OC)cc1`, with -25.2% (inactive); and `Cc1c(Cl)cccc1NC(=S)N=Nc1c(O)n(CN2CCOCC2)c2ccccc12`, with -31.2% (inactive); and `O=C(O)Cc1cc(I)c(Oc2ccc(O)c(I)c2)c(I)c1`, with 7.3% (active).
As to `COC(=O)c1ccc(C(=O)NC(=S)Nc2nc3c(s2)CCCC3)cc1`, the signal change vs control minus 3*SD hit threshold (margin above threshold, higher = more increase) was 2% (active).
Consider `COC(=O)Nc1c(-c2ccccc2)nc2ccccn12`, for which the signal change vs control minus 3*SD hit threshold (margin above threshold, higher = more increase) was -32.5% (inactive).
With `Cc1ccc(-c2nc3ccc(Cl)cc3c(=O)n2O)cc1`, the signal change vs control minus 3*SD hit threshold (margin above threshold, higher = more increase) is 38% (active).
Turning to `Cc1csc2c(N3CCCCC3)ncnc12`, the signal change vs control minus 3*SD hit threshold (margin above threshold, higher = more increase) was -19.8% (inactive).
On to `COc1ccc(C(=O)CC(=O)C(=O)Nc2ccc(C)c(C)c2)cc1`, for which the signal change vs control minus 3*SD hit threshold (margin above threshold, higher = more increase) was -27.5% (inactive).
Turning to `Cc1ccc(N=Nc2ccc(O)c3ncccc23)cc1`, the signal change vs control minus 3*SD hit threshold (margin above threshold, higher = more increase) is -33.4% (inactive).
In the case of `Cc1nn(-c2ccccc2)c(N2CCCC2)c1/C=N/O`, the signal change vs control minus 3*SD hit threshold (margin above threshold, higher = more increase) is -24.6% (inactive).
Consider `O=C(COc1ccc(Cl)cc1)NNC(=O)C(=O)NC1CCCCC1`, for which the signal change vs control minus 3*SD hit threshold (margin above threshold, higher = more increase) was -26.3% (inactive).
As for `Cc1ccc(C)n1-n1c(C)nc2scc(-c3ccccc3)c2c1=O`, the signal change vs control minus 3*SD hit threshold (margin above threshold, higher = more increase) is -33.2% (inactive).
Take `CCc1ccc2[nH]c(=O)c(-c3ccccc3)c(O)c2c1`: the signal change vs control minus 3*SD hit threshold (margin above threshold, higher = more increase) was -28.9% (inactive).
In the case of `COc1ccccc1CNC(=O)COC(=O)c1ccccn1`, the signal change vs control minus 3*SD hit threshold (margin above threshold, higher = more increase) was -28.9% (inactive).
Take `Cc1ccc(C(=C2C3C=CC2C2C(=O)NC(=O)C32)c2ccc(C)cc2)cc1` (stereo not given): the signal change vs control minus 3*SD hit threshold (margin above threshold, higher = more increase) was -28.1% (inactive).
On to `CCCn1c(SCN2C(=O)c3ccccc3C2=O)nc2cc(Cl)ccc2c1=O`, for which the signal change vs control minus 3*SD hit threshold (margin above threshold, higher = more increase) was -10.9% (inactive).
For `CCCN1C(=O)/C(=C/c2ccc(C)s2)NC1=S`, the signal change vs control minus 3*SD hit threshold (margin above threshold, higher = more increase) was 33.6% (active).
Consider `Cc1ccc2nsnc2c1S(=O)(=O)Nc1cccc2nsnc12`, for which the signal change vs control minus 3*SD hit threshold (margin above threshold, higher = more increase) is -18.7% (inactive).
Consider `CCOC(=O)c1c(NS(=O)(=O)c2ccc(Br)cc2)sc2c1CCC2`, for which the signal change vs control minus 3*SD hit threshold (margin above threshold, higher = more increase) is 32.6% (active).
Take `S=c1nc(SCc2ccccc2)[nH]c2ccccc12`: the signal change vs control minus 3*SD hit threshold (margin above threshold, higher = more increase) is 40.3% (active).
As for `CCOC(=O)C1CCCN(C(=O)CN2C(=O)c3ccccc3C2=O)C1` (stereo not given), the signal change vs control minus 3*SD hit threshold (margin above threshold, higher = more increase) is -35.1% (inactive).
Regarding `CCC1(C(=O)O)NC(c2cc(OC)ccc2O)C2C(=O)N(Cc3ccccc3)C(=O)C21` (stereo not given), the signal change vs control minus 3*SD hit threshold (margin above threshold, higher = more increase) is -29.6% (inactive).
Turning to `C=CCSc1nc2sc3c(c2c(=O)n1CC)CCc1ccccc1-3`, the signal change vs control minus 3*SD hit threshold (margin above threshold, higher = more increase) was -22.2% (inactive).
Turning to `COc1ccc(-n2nc(C(=O)NCC(=O)NCc3ccc(F)cc3)c3ccccc3c2=O)cc1OC`, the signal change vs control minus 3*SD hit threshold (margin above threshold, higher = more increase) is -26.4% (inactive).
Then `CCn1c(=S)[nH]c2c(c1=O)C(C)(C)Cc1ccccc1-2`, with -6.7% (inactive); and `CC(C)c1ccc(/C=N/n2c(COc3ccccc3)n[nH]c2=S)cc1`, with -21.3% (inactive); and `CC(C)CC(=O)Nc1nc(=S)ss1`, with -30.3% (inactive).
For `CCOc1ccc(/C=C2/SC(=O)NC2=S)cc1`, the signal change vs control minus 3*SD hit threshold (margin above threshold, higher = more increase) is 39% (active).
As for `CCOC(=O)N/N=C\c1ccc(-c2cc(Cl)ccc2Cl)o1`, the signal change vs control minus 3*SD hit threshold (margin above threshold, higher = more increase) was -32% (inactive).
As for `O=C(NC(=S)N1CCN(C/C=C/c2ccccc2)CC1)c1ccc(Cl)nc1`, the signal change vs control minus 3*SD hit threshold (margin above threshold, higher = more increase) was -22.6% (inactive).
As to `COCCNC(=O)C(c1ccncc1)N(C(=O)Cn1nnc2ccccc21)c1ccc(OC)cc1` (stereo not given), the signal change vs control minus 3*SD hit threshold (margin above threshold, higher = more increase) was -24.4% (inactive).
For `Cc1cccc(NC(=S)NC(=O)c2ccco2)c1C`, the signal change vs control minus 3*SD hit threshold (margin above threshold, higher = more increase) is 20% (active).
Turning to `O=C(O)c1ccc(S(=O)(=O)/N=C2\C=C(Nc3ccccc3F)C(=O)c3ccccc32)cc1`, the signal change vs control minus 3*SD hit threshold (margin above threshold, higher = more increase) was -14.9% (inactive).
Consider `CCOC(=O)NC(=S)Nc1ccc(C(C)(C)C)cc1`, for which the signal change vs control minus 3*SD hit threshold (margin above threshold, higher = more increase) is -14.3% (inactive).
Then `CCCSc1cc(NCCOC(C)=O)c([N+](=O)[O-])c2nonc12`, with -28.6% (inactive).
